The text below walks through data of PubChem BioAssay (NCATS).

Results filed as inconclusive are left out. Entries that show only a call come without a potency. Calls of active or inactive are those of the source. The call rests on the fitted dose curve; tested in HEK293 reporter line.
Potency means the concentration at half of the fitted maximal effect.

This assay is described as follows: qHTS for Inhibitors of the Functional Ribonucleoprotein Complex (vRNP) of Lassa (LASV) Arenavirus: LASV Primary Screen - GLuc reporter signal (AID 1347082). Further: nearly all actives have a fitted effect of over 60% in size. The note with it: LASV minigenome vRNP, Gaussia luciferase reporter; series mostly up to 57.5 µM.
On to `Fc1ccc([C@@H]2CCNC[C@H]2COc2ccc3c(c2)OCO3)cc1`, for which the Potency result is “inactive”.
To `Cc1cn[nH]c1` belongs “inactive”.
As for `COc1cc2nc(N3CCN(C(=O)C4CCCO4)CC3)nc(N)c2cc1OC` (configuration not stated), the Potency result is “inactive”.
To `O=C1NC(c2ccccc2)(c2ccccc2)C(=O)N1COP(=O)(O)O` belongs “inactive”; to `Cc1ccsc1C(=CCCN1CCC[C@@H](C(=O)O)C1)c1sccc1C`, “inactive”; to `C[C@@H](O)[C@H]1C(=O)N2C(C(=O)O)=C(S[C@@H]3CN[C@H](CNS(N)(=O)=O)C3)[C@H](C)[C@H]12`, “inactive”.
In the case of `CCCCc1nc(Cl)c(CO)n1Cc1ccc(-c2ccccc2-c2nn[nH]n2)cc1` it was “inactive”.
In the case of `CC(N)C12CC3CC(CC(C3)C1)C2` (configuration not stated) it was “inactive”; in that of `NS(=O)(=O)Cc1noc2ccccc12`, “inactive”; in that of `CCCCc1oc2ccc(NS(C)(=O)=O)cc2c1C(=O)c1ccc(OCCCN(CCCC)CCCC)cc1`, “inactive”.
`COc1cc2c(cc1OC)C(=O)C(CC1CCN(Cc3ccccc3)CC1)C2` (configuration not stated): the Potency entry was “inactive”.
In the case of `CC(C)NCC(O)COc1ccc(CCOCC2CC2)cc1` (configuration not stated) it was “inactive”; in that of `O=C(O)c1cn(C2CC2)c2cc(N3CCNCC3)c(F)cc2c1=O`, “inactive”; in that of `COC(c1ccccc1)(c1ccccc1)[C@H](Oc1nc(C)cc(C)n1)C(=O)O`, “inactive”.
In the case of `CC(C)NCC(O)c1ccc(O)c(O)c1` (configuration not stated) it was “inactive”; in that of `CNCCc1ccccn1`, “inactive”; in that of `CC(C)C(=O)Nc1ccc([N+](=O)[O-])c(C(F)(F)F)c1`, “inactive”.
In the case of `OC(CCN1CCCC1)(c1ccccc1)C1CCCCC1` (configuration not stated) it was “inactive”.
Consider `CN/C(=C\[N+](=O)[O-])NCCSCc1ccc(CN(C)C)o1`, for which the Potency result is “inactive”.
Turning to `C[C@@H](NCCCc1cccc(C(F)(F)F)c1)c1cccc2ccccc12`, the Potency result was “inactive”.
In the case of `Cc1cc2c(s1)Nc1ccccc1N=C2N1CCN(C)CC1` it was “inactive”; in that of `CCOC(=O)[C@H](CCc1ccccc1)N[C@@H](C)C(=O)N1Cc2ccccc2C[C@H]1C(=O)O`, “inactive”; in that of `COc1cc2c(N3CCN(C(=O)Nc4ccc(OC(C)C)cc4)CC3)ncnc2cc1OCCCN1CCCCC1`, “inactive”.
As to `OCCN1CCN(CCCN2c3ccccc3Sc3ccc(Cl)cc32)CC1`, the Potency result was “inactive”.
To `O=C1Nc2ccc(Cl)cc2[C@@](C#CC2CC2)(C(F)(F)F)O1` belongs “inactive”; to `N[C@@H](Cc1cc(I)c(Oc2cc(I)c(O)c(I)c2)c(I)c1)C(=O)O`, “inactive”.
Regarding `CC[C@H](C)C(=O)O[C@H]1C[C@@H](C)C=C2C=C[C@H](C)[C@H](CC[C@@H]3C[C@@H](O)CC(=O)O3)[C@H]21`, the Potency result was “inactive”.
In the case of `O=c1[nH]cc(F)c(=O)[nH]1` it was “inactive”.
To `CN(C)CCc1c[nH]c2ccc(CS(=O)(=O)N3CCCC3)cc12` belongs “inactive”.
To `CN(C)c1cc(NC(=O)CNC(C)(C)C)c(O)c2c1C[C@@H]1C[C@H]3[C@H](N(C)C)C(=O)C(C(N)=O)=C(O)[C@@]3(O)C(=O)C1=C2O` belongs “inactive”.
Turning to `CCC[C@H](N[C@@H](C)C(=O)N1[C@H](C(=O)O)C[C@@H]2CCCC[C@@H]21)C(=O)OCC`, the Potency entry was “inactive”.
To `NC[C@H](O)c1ccc(O)c(O)c1` belongs “inactive”; to `CC(C)C[C@H](NC(=O)[C@H](Cc1ccccc1)NC(=O)c1cnccn1)B(O)O`, 485 nM (active); to `O=C1c2cccc3c2[C@H](CCC3)CN1[C@@H]1CN2CCC1CC2`, “inactive”.
On to `COc1ccc2nc(S(=O)Cc3ncc(C)c(OC)c3C)[nH]c2c1` (configuration not stated), for which the Potency entry is “inactive”.
As for `N=c1nc(N2CCCCC2)cc(N)n1O`, the Potency entry is “inactive”.
In the case of `CC(=O)Oc1ccccc1C(=O)Nc1ncc([N+](=O)[O-])s1` it was “inactive”.
